Hits are enriched below; roughly 2.2% of the tested compounds scored in any of these assays.
BaF3 parental = counter-screen for JAK2V617F inhibitors: parental Ba/F3 viability inhibitors | AID 1486 | inhibition, % at 5.6 µM | CellTiter-Glo ATP luminescence | 220,000 compounds, 1.1% hits;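 active = inhibition above a per-campaign cutoff, the mean inhibition of all tested compounds plus 3 SD, cut at about 27% in these data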;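 also: 0% = DMSO wells and 100% = JAK Inhibitor I control wells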
Ba/F3 V617F tox = reduce viability of Ba/F3 cells dependent on JAK2V617F; Ba/F3 EpoR-JAK2V617F viability, ATP luminescence; inhibition, % at 5.6 µM; 220,000 compounds, 1.1% hits; AID 1446;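 active = inhibition above the campaign mean plus 3 SD over all tested compounds, cut at about 24% in these data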;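 also: cytokine-independent growth of Ba/F3 cells driven by EpoR plus mutant JAK2; 0% = DMSO-treated cells and 100% = JAK inhibitor I control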
APP 5UTR inh = APP translation inhibition. 190,000 compounds, 0.82% hits. inhibition, % at 2 µM. SH-SY5Y APP 5'UTR-luciferase reporter, luminescence;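 active = inhibition above a set limit, derived from the sample mean plus 3 SD, cut at about 45% in these data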
aSyn 5UTR inh = MLPCN primary screen, SNCA 5' untranslated region | inhibition, % (tested at 7.5 µM) | alpha-synuclein 5'UTR reporter, inhibitor activity | 300,000 compounds, 0.82% hits | AID 1813; in the data active = inhibition above about 60%;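 also: H4 neuroglioblastoma cells stably carrying SNCA 5'UTR luciferase fusion; 0% = DMSO wells and 100% = positive control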
KLF5 inhibitor = kruppel-like factor 5 inhibition; DLD-1 KLF5 promoter-luciferase reporter, luminescence; inhibition, % at 5 µM; 290,000 compounds, 0.23% hits;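 active = inhibition above a per-plate limit of that plate's mean compound inhibition plus 3 SD, cut at about 60% in these data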;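 also: 0% = DMSO wells and 100% = LY294002 at 200 µM; higher means less KLF5 promoter-driven luciferase light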
IEC-6 tox = IEC-6 cytotoxicity, counter-screen for KLF5 inhibitors; luminescence viability; inhibition, % at 5 µM; 290,000 compounds, 0.78% hits; AID 1825; in the data active = inhibition above about 22%;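 also: 0% = plate median of test compound wells and 100% = cytotoxic reference compound wells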
* = called active by the depositor.

`Cc1occc1C(=O)N/N=C/c1c(O)ccc2ccccc12` gave aSyn 5UTR inh 54.0, KLF5 inhibitor 57.4 and IEC-6 tox 18.1.
Screening CC1=CC(C)(C)N2C(=O)C(=O)c3cc(OC(=O)c4ccco4)cc1c32 returned BaF3 parental 53.2*, Ba/F3 V617F tox 69.1*, APP 5UTR inh 65.8*, aSyn 5UTR inh -14.1, KLF5 inhibitor 27.1 and IEC-6 tox 87.8*.
`COc1ccc2nc(C)cc(N/N=C/c3ccc(F)cc3)c2c1` gave aSyn 5UTR inh 92.6*, KLF5 inhibitor -17.4 and IEC-6 tox 9.3.
Screening O=C(Nc1cccc(C(F)(F)F)c1)c1cccnn1 returned aSyn 5UTR inh -1.2, KLF5 inhibitor -35.4 and IEC-6 tox 7.8.
`COc1cc2c(cc1O)CC[n+]1cc3c(OC)c(OC)ccc3cc1-2` gave BaF3 parental 44.8*, Ba/F3 V617F tox 21.0, APP 5UTR inh 9.1, aSyn 5UTR inh -3.2, KLF5 inhibitor -2.0 and IEC-6 tox -6.3.
Screening CCCCCNc1nc2sc3c(c2c(=O)n1-c1cccc(Cl)c1)CCN(C)C3 returned BaF3 parental 67.8*, Ba/F3 V617F tox 76.3*, KLF5 inhibitor -9.7 and IEC-6 tox 4.8.
Cc1ccc(NC(=O)COC(=O)c2ccc([N+](=O)[O-])s2)c(C)c1 was read as BaF3 parental 3.6, Ba/F3 V617F tox -1.8, APP 5UTR inh 58.1*, aSyn 5UTR inh -8.6, KLF5 inhibitor 0.4 and IEC-6 tox -1.4.
COc1cccc(-c2csc(N3CCN(C(=S)Nc4ccc(Cl)cc4)CC3)n2)c1 was read as BaF3 parental 38.5*, Ba/F3 V617F tox 38.2*, APP 5UTR inh 2.4, aSyn 5UTR inh -32.2, KLF5 inhibitor -9.7 and IEC-6 tox 6.1.
Screening CCN(CC)c1ccc(N=Cc2ccc(N(CC)CC)cc2O)cc1 returned BaF3 parental 6.9, Ba/F3 V617F tox 1.2, APP 5UTR inh 10.1, aSyn 5UTR inh -19.7, KLF5 inhibitor -32.4 and IEC-6 tox -3.4.
`Cc1ccc(-c2nc3cnccn3c2Nc2ccccc2)o1` gave APP 5UTR inh -27.5 and aSyn 5UTR inh -24.4.
Screening CCCCSc1nc2sc3c(c2c(=O)n1-c1ccccc1)CCN(C)C3 returned aSyn 5UTR inh 3.3, KLF5 inhibitor -29.9 and IEC-6 tox -2.7.
`Cc1cc(NC(=O)CSc2nc3c(C)cccc3cc2C)no1` gave aSyn 5UTR inh 0.4, KLF5 inhibitor -7.4 and IEC-6 tox -4.4.
Screening O=C(Nc1ccc(Cl)cc1)/C(=C/c1ccc([N+](=O)[O-])cc1)c1nc2ccccc2s1 returned BaF3 parental -1.5, Ba/F3 V617F tox -2.4, APP 5UTR inh 96.0*, KLF5 inhibitor 3.8 and IEC-6 tox 1.2.
For N#Cc1cc(N)c(Nc2ccccc2)cc1C#N the results were BaF3 parental 36.9*, Ba/F3 V617F tox 15.1, APP 5UTR inh -5.3, aSyn 5UTR inh 33.0, KLF5 inhibitor 17.5 and IEC-6 tox 16.1.
Screening COC(=O)c1ccccc1NC(=O)c1nc(S(=O)(=O)Cc2ccccc2)ncc1Cl returned aSyn 5UTR inh 34.0, KLF5 inhibitor 40.1 and IEC-6 tox 9.2.
`CCN(CC)CCSc1nnc2c3ccccc3n(Cc3ccccc3)c2n1` gave BaF3 parental 48.8*, Ba/F3 V617F tox 29.4*, aSyn 5UTR inh -16.9, KLF5 inhibitor -2.9 and IEC-6 tox 5.0.
For CCCn1c(SCC(=O)NC2CCCC(C)C2C)n[nH]c1=O (stereo not given) the results were BaF3 parental 8.5, Ba/F3 V617F tox 2.1, APP 5UTR inh -8.9, aSyn 5UTR inh 6.6, KLF5 inhibitor -18.9 and IEC-6 tox -4.5.
`CC1(c2ccc(Cl)cc2)NC(=O)N(CC(=O)Nc2cccnc2Cl)C1=O` (stereo not given) gave aSyn 5UTR inh -1.0.
COc1ccc(NC(=O)C(=S)N2CCCC2)cc1 was read as BaF3 parental 8.8, Ba/F3 V617F tox -1.0, APP 5UTR inh -3.4, aSyn 5UTR inh -63.2, KLF5 inhibitor -37.8 and IEC-6 tox -5.6.
`Cn1c(=O)c2c(nc(NCCc3ccccc3)n2Cc2ccc(F)cc2)n(C)c1=O` gave BaF3 parental 3.6, Ba/F3 V617F tox -2.4, APP 5UTR inh 9.7, aSyn 5UTR inh 27.6, KLF5 inhibitor -11.5 and IEC-6 tox 10.5.
COc1ccc(CC2(CO)CCN(CC3=Cc4cc(Cl)ccc4OC3)CC2)cc1 was read as BaF3 parental 38.7*, Ba/F3 V617F tox 36.7*, APP 5UTR inh 13.7, aSyn 5UTR inh -0.5, KLF5 inhibitor -11.7 and IEC-6 tox -0.9.
COc1ccccc1Nc1nc(N)nc(CCl)n1 was read as BaF3 parental 2.4, Ba/F3 V617F tox -1.5, aSyn 5UTR inh -12.0, KLF5 inhibitor -24.5 and IEC-6 tox 0.2.
Screening CC(=O)Nc1ccc(NC(=O)C/C(C)=N/NC(=O)c2cccc3ccccc23)cc1 returned aSyn 5UTR inh -8.6, KLF5 inhibitor -39.0 and IEC-6 tox 18.1.
Screening COc1cc(NC(=O)N2CCNC2=O)cc(C(=O)Nc2cccc(C(F)(F)F)c2)c1 returned aSyn 5UTR inh 67.6*.
For CC(C)(C)c1nc(NCCO)c2nnn(Cc3ccccc3)c2n1 the results were aSyn 5UTR inh 38.1, KLF5 inhibitor -38.4 and IEC-6 tox -1.3.
O=C(Cn1nnc(-c2ccc(Cl)cc2)n1)NC1CC2CCC1C2 (stereo not given) was read as BaF3 parental 94.4*, Ba/F3 V617F tox -2.8, APP 5UTR inh -2.2, aSyn 5UTR inh 9.3, KLF5 inhibitor 4.0 and IEC-6 tox 4.5.
`Cc1ccc2c(c1)nnn2C1CCN(S(=O)(=O)c2ccc(C(=O)N3C(C)CCCC3C)cc2)CC1` (stereo not given) gave BaF3 parental 57.7*, Ba/F3 V617F tox 50.8*, APP 5UTR inh 5.4, aSyn 5UTR inh -36.3, KLF5 inhibitor -7.7 and IEC-6 tox 5.9.
CC(=O)/C(=N\Nc1ccccc1)Sc1cccc2cccnc12 was read as BaF3 parental 6.5, Ba/F3 V617F tox 0.7, APP 5UTR inh 12.0, aSyn 5UTR inh 24.3, KLF5 inhibitor -8.1 and IEC-6 tox 14.4.
COc1ccc(CNc2cc(C)nc3ncnn23)c(OC)c1 was read as BaF3 parental 31.4*, Ba/F3 V617F tox 6.5, APP 5UTR inh -3.5, aSyn 5UTR inh 37.7, KLF5 inhibitor -13.4 and IEC-6 tox -1.7.
N#Cc1c(NC(=O)CSc2ncn[nH]2)sc2c1CCCCC2 was read as BaF3 parental 4.4, Ba/F3 V617F tox -0.4, APP 5UTR inh 79.3*, aSyn 5UTR inh 82.5*, KLF5 inhibitor 2.5 and IEC-6 tox 2.7.
CCc1ccc(NC(=O)CCS(=O)(=O)c2ccc3c(c2)CCN3C(C)=O)cc1 was read as aSyn 5UTR inh 2.7, KLF5 inhibitor -5.4 and IEC-6 tox 7.2.

Screening data from PubChem BioAssay.
